Assay outcomes from PubChem BioAssay.
HCV inh – HCV inhibition; AID 651820; Potency, µM (titrated, usually from 41.8 µM), most hits filed as inhibitors; Huh7.5.1 HCVcc-Cre infection, luciferase reporter, 44 h; 3.4% of 340,000 active
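Compounds are dispensed onto cells plated 4 h earlier at 1,000 per well, with HCVcc-Cre virus (about 0.5 moi) added next. Following 44 h of culture, luminescent signal is measured for 15 sec after 15 min with substrate at room temperature.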
Pf growth 48h – inhibits P. falciparum growth in the first generation, 48 h; Potency, µM (top dose mostly 28.7 µM), most hits filed as inhibitors; 5.9% of 310,000 active; P. falciparum luciferase growth in erythrocytes, 48 h; AID 504832
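Luciferase-expressing parasites in RBCs, 2% Hct / 0.1% parasitemia final; RPMI 1640 + 0.5% Albumax; 37 C, 5% CO2, one generation; luminescence read-out, lower signal = inhibition.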
Pf growth 96h – inhibits malaria parasite growth, 96 h | P. falciparum luciferase reporter growth, 96 h | Potency, µM (titrated, usually from 28.7 µM), usual class: inhibitors | 6.9% of 320,000 active
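Erythrocytes infected with luciferase-expressing P. falciparum were dispensed at 2% hematocrit and 0.05% parasitemia (final), then incubated with compounds 96 hours at 37 C in 5% CO2. Luminescence after detection reagent addition reported growth.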
HCMV antiviral – blocks human cytomegalovirus replication. 4.5% of 410,000 active. HFF cells, HCMV-luciferase reporter, 72 h; hits give low values. activity change, negative = inhibition, % at 57.5 µM; in the data active = activity change below about -60%; inconclusive = no clear call, values can overlap the other calls; inactive = above about -39%
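After 16 h attachment at 37C, HFF cells received test compound and HCMV-luciferase (1 PFU/cell); reporter luminescence read 72 h later, data normalized against buffer-only and known inhibitor Salinomycin.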
LASV entry inh – inhibitors of Lassa virus binding or cell entry | Potency, µM (titrated, usually from 37.9 µM), usual class: inhibitors | AID 540256 | 1.2% of 300,000 active | Lassa virus pseudotype entry inhibition, cell reporter; calls by dose curve; tested in HEK293 cells; note: nearly all actives have a fitted effect of over 50% in size
MARV entry inh – Marburg virus entry inhibition; Marburg virus pseudotyped entry inhibition, cell reporter; Potency, µM (highest dose often 37.8 µM), actives largely listed as inhibitors; 1.8% of 300,000 active; calls by dose curve; tested in HEK293 cells
Numbers stand for hits; – = inactive; ? = inconclusive; · = not tested or not shown; ! = not active in a repeat. An excerpt weighted towards active compounds, which were near 14% of everything screened. Unless noted, calls come from the whole dose curve; as a rule, active = well fitted inhibition curve with a large enough effect; inconclusive = small, poorly fitted or top-dose-only effect, or another doubt; inactive = no such curve, though single readings can be large or run the other way.

SMILES | HCV inh | Pf growth 48h | Pf growth 96h | HCMV antiviral | LASV entry inh | MARV entry inh
O=C(Nc1ccccc1)c1nc[nH]c1C(=O)NCc1ccccc1 | – | – | ? | – | · | ·
O=C(/C(=N/N=C/c1ccc(O)c(O)c1O)c1ccccc1)c1ccccc1 | ? | 10µM | ? | – | 8.9µM | ?
N#Cc1c(SCC(=O)O)nc(-c2ccccc2)c2c1CCCC2 | – | – | ? | – | – | –
O=C(Nc1ccc(Oc2cccc3ccccc23)cc1)c1ccco1 | ? | · | – | -68 | ? | ?
CCCCc1nc(N2CCOCC2)c(C#N)c2c1COC(C)(C)C2 | – | 6.6µM | 9.3µM | – | – | –
O=C(Nc1ccccc1)N1C2CCC1CC(O)(c1cccnc1)C2 (stereo not drawn) | – | ? | – | – | – | –
COC(=O)C1(C(=O)OC)C[C@H](c2cccs2)N(Cc2ccccc2OC)[C@@H]1c1ccc(F)cc1 | · | · | · | – | · | ·
CCN(C(=O)c1cc2c(=O)n3ccccc3nc2n1CCCOC)C1CCCCC1 | – | 12µM | 15µM | – | – | –
COc1ccc(C(=O)NC(=S)N(C)C2CCCCC2)cc1 | – | – | 12µM | – | · | ·
COc1ccccc1NC(=O)c1cn(CCC#N)nc1-c1ccc(F)cc1 | – | – | 12µM | – | – | ?
COc1cccc(C2c3c(-c4ccccc4O)n[nH]c3C(=O)N2CCc2ccc(OC)c(OC)c2)c1 (stereo not drawn) | · | · | · | – | ? | 7.1µM
Cc1ccc(S(=O)(=O)N2[C@H](CC(=O)OCc3ccccc3)OC[C@@H]2C)cc1 | · | · | · | – | · | ·
Cc1cc(OC(=O)CCCNC(=O)OC(C)(C)C)c2c3c(c(=O)oc2c1)CCC3 | ? | – | – | – | – | –
CC(=O)N1c2ccc(S(=O)(=O)N3CCC(C(=O)Nc4cccc(Cl)c4)CC3)cc2CC1C (stereo not drawn) | ? | ? | – | -88 | · | ·
CCc1nc(SCC(=O)Nc2ccc(NC(C)=O)cc2)n[nH]1 | · | · | · | – | – | –
CCOC(=O)c1cc(-c2ccccc2)n(CCC(=O)Nc2nc3c(C)cccc3s2)c1C | · | · | · | – | – | ·
C[C@H]1COc2cc(N3CCC[C@@H]3CO)ccc2S(=O)(=O)N1 | · | · | · | – | · | ·
CCOc1ccccc1CNS(=O)(=O)c1cc(-c2cc(C)no2)ccc1OC | ? | – | 12µM | – | · | ·
CCOc1ccc2nc(SCC#N)c(C#N)cc2c1 | – | – | – | -68 | – | ?
Nc1[nH]c(C(=O)c2ccccc2)c(-c2ccccc2C(F)(F)F)c1C(=O)NCCc1c[nH]c2ccccc12 | · | · | · | -61 | · | ·
Cc1ccc(S(=O)(=O)c2cn(C)c3cc(N4CCOCC4)c(F)cc3c2=O)c(C)c1 | · | · | · | – | – | ·
C[C@@H](N)C1CCC(C(=O)Nc2ccncc2)CC1 (stereo partly drawn) | · | · | · | · | – | ?
CN(Cc1ccco1)C(=O)Cn1ncc2c([nH]c3ccccc32)c1=O | ? | – | 9.28µM | – | · | ·
COc1ccc(NC2CCCN(C(=O)CCN3Cc4ccccc4C3=O)C2)cc1 (stereo not drawn) | – | – | 8.3µM | – | · | ·
Fc1ccc(-c2ccc3nccn3c2)cc1Cl | · | · | · | – | · | ·
SMILES | HCV inh | Pf growth 48h | Pf growth 96h | HCMV antiviral | LASV entry inh | MARV entry inh
Cc1ccc(CN(C(=O)COc2ccc(F)cc2)C2CCS(=O)(=O)C2)o1 (stereo not drawn) | · | · | · | – | – | –
CCOc1nc(Nc2ccc(OC)c(Cl)c2)nc(OCC)n1 | ? | · | 13.1µM | – | ? | ?
O=c1c(=O)n(-c2cccc(Cl)c2)ccn1Cc1cccc(F)c1 | · | · | · | – | – | ·
CCc1ccc(C(=O)c2cncc(Br)c2)cc1 | – | ? | · | -69 | – | ?
COc1cccc(CN2C(=NC(=O)C3CC3)SC3CS(=O)(=O)CC32)c1 (stereo not drawn) | – | – | – | – | · | ·
Cc1ccc(C(C[N+](=O)[O-])c2c(-c3ccccc3O)[nH][nH]c2=O)cc1 (stereo not drawn) | – | – | – | -75 | – | ?
CC1CCCCC1OCCNC(=O)c1ccco1 (stereo not drawn) | · | · | · | · | · | –
Cc1cc(NC(=O)c2ccco2)cc(-c2nc3cc(Cl)ccc3o2)c1O | · | · | · | -61 | – | –
CC(C)[C@H](NC(=O)OCc1ccccc1)C(=O)NC(C=O)Cc1ccccc1 (stereo partly drawn) | – | 1.3µM | 3.7µM | · | · | ·
CSc1cccc(NC(=O)c2cc3c(COC(C)=O)cnc(C)c3oc2=O)c1 | · | · | · | – | – | ·
COc1ccc(-c2cc(C)no2)cc1S(=O)(=O)NCC1CCN(Cc2cc(C)ccc2C)CC1 | – | ? | ? | – | · | ·
O=C(Nc1cccc2ncccc12)c1cccnc1 | – | – | · | – | ? | –
